Reference: PubChem BioAssay (Tox21)
Records with an inconclusive call do not appear. A call without a number means that no potency is given here. Calls of active or inactive are those of the source. Calls come from the whole dose curve; as a rule, active = well fitted activation curve with a large enough effect in the signal ratio in the repeat runs (not every such curve was filed as active); inconclusive = weak or mixed curves; inactive = flat fitted curve, though single readings scatter; the % refers to the signal ratio.

Assay: qHTS assay to identify small molecule agonists of H2AX (AID 1224845)
Conditions: CHO-K1 phospho-H2AX Ser139 HTRF, 3 h; series mostly up to 154 µM
Method in brief: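 Wild-type CHO-K1 cells, plated overnight, exposed 3hr at 37C to 15 concentrations (0.76% DMSO final). Lysed, then HTRF anti-pH2AX (S139) cryptate and anti-H2AX-d2 antibodies, 24 hr room temperature; 665/620 nm emission read.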
Potency is the fitted concentration of half-maximal effect.

Compound	Potency
COC(=O)CCCCC(=O)OC	inactive
O=C(NCC1CCCCN1)c1cc(OCC(F)(F)F)ccc1OCC(F)(F)F (stereo not drawn)	inactive
CCCCCNCCCCC	inactive
OB(O)O	inactive
C=C(C)CC(C)(C)C	inactive
O=[N+]([O-])c1cc(C(F)(F)F)ccc1Cl	inactive
CCCCCCC(=O)O	inactive
CC(=O)OC/C=C(\C)CCC=C(C)C	inactive
OC[C@H]1O[C@@H](Oc2ccc(O)cc2)[C@H](O)[C@@H](O)[C@@H]1O	inactive
CC1(C)C(=O)N(Cl)C(=O)N1Cl	inactive
CC(=O)c1nccs1	inactive
COc1ccc2cc3[n+](cc2c1OC)CCc1cc2c(cc1-3)OCO2	inactive
CC(O)CNCC(C)O (stereo not drawn)	inactive
Cc1ccccc1Cl	inactive
CO[Si](CCCNCCN)(OC)OC	inactive
Oc1ccc(Cc2ccccc2O)cc1	inactive
CCCN(CCC)C(=O)SCC	inactive
CS(=O)(=O)c1ccc(Cl)cc1	inactive
CC[N+](CC)(CC(=O)Nc1c(C)cccc1C)Cc1ccccc1	inactive

Compound	Potency
COc1ccc([C@@H]2CC(=O)c3c(O)cc(O[C@@H]4O[C@H](CO[C@@H]5O[C@@H](C)[C@H](O)[C@@H](O)[C@H]5O)[C@@H](O)[C@H](O)[C@H]4O)cc3O2)cc1OC	inactive
C1CCCNCC1	inactive
NC(=O)NC(N)=O	inactive
O=[N+]([O-])c1ccccc1C(F)(F)F	inactive
CC(=O)OC(C)(C)C1CC=C(C)CC1 (stereo not drawn)	inactive
CCCCCCCC(=O)O	inactive
CC(COCC(C)OC(=O)c1ccccc1)OC(=O)c1ccccc1 (stereo not drawn)	inactive
Cc1ccncc1	inactive
COc1c(Cl)ccc(Cl)c1C(=O)O	inactive
CN=C(NC#N)NCCSCc1nc[nH]c1C	inactive
OCC(O)CS (stereo not drawn)	inactive
CCOC(=O)CC(=O)OCC	inactive
COC(=O)/C=C\C(=O)OC	inactive
CC1=CC(=O)CC(C)(C)C1	inactive
CC(=O)CC(=O)N(C)C	inactive
O=c1n(CCCN2CCN(c3cccc(Cl)c3)CC2)nc2ccccn12	inactive
N#CCC(=O)O	inactive
NC(=O)c1ncn([C@@H]2O[C@H](CO)[C@@H](O)[C@H]2O)n1	53.2 µM (active)
c1cnc2c(c1)ccc1cccnc12	6.35 µM (active)
